Screens deposited in PubChem by Broad Institute.
HSF1 inhib = HSF1 inhibition. NIH3T3-HGL HSE-luciferase, MG132-induced, luminescence 8 h; active compounds read low. activity change, negative = inhibition, % at 7.5 µM (by protocol). 300,000 tested, 0.77% active. AID 2098;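 active = more than half of replicate wells show activity change below -50%, luminescence cut by over half; inconclusive = some wells, but at most half, below -50%; inactive = no replicate well below -50%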;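 note: luciferase reports HSF-1 transcriptional activity via heat shock element; 0% = median of DMSO wells and -100% = zero luminescence signal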
HSF-1 act = increases HSF-1 driven luciferase reporter signal; NIH3T3-HGL HSF-1 luciferase reporter, MG132, 8 h; 100% = twice DMSO control signal; activation, % at 9 µM; 300,000 tested, 1.7% active; AID 504408;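 active = mean replicate activation of at least 50% with a set share of replicates each reaching 50%; inconclusive = only one of those two conditions met; inactive = mean below 50% and too few replicates reaching it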;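 note: 0% = median of the neutral control wells and 100% = twice that signal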
MITF TRPM1 HTS = increases MITF-driven TRPM1 promoter luciferase signal; SK-MEL-5 TRPM1-promoter luciferase, 24 h; % of positive control, neutral wells = 0; activation, % at 12.5 µM; 300,000 tested, 0.75% active;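 active = mean activation of at least 80% with every replicate also reaching 80%; inconclusive = mean reaches 80% but some replicate falls short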;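 note: 0% = neutral control wells and 100% = parthenolide positive control wells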
Wnt act = activators of Wnt/beta-catenin signaling. Wnt/beta-catenin reporter cell assay, activator, plate reader. activation, % at 9.35 µM. 300,000 tested, 1.2% active; in the data active = activation above about 30%, passing the limit was not always enough; inconclusive = no clear call, values can overlap the other calls;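 note: 0% = neutral control wells and 100% = positive control wells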
esBAF inh = blocks esBAF chromatin remodeling in mouse ES cells; Bmi1-luciferase knock-in reporter, 24 h; 100% = twice the neutral-well signal; reporter increase, % at 12.5 µM; 350,000 tested, 2% active; AID 602393; in the data active = activation above about 40%; inconclusive = no clear call, values can overlap the other calls;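 note: 0% = median of the plate's neutral control wells and 100% = double that signal; a rise in the Bmi1 reporter signal indicates esBAF inhibition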
Active calls of the source: *; ? = inconclusive; / = no result shown. A selection: hits, their analogues and other compounds. The true share with any hit is near 3.9%.

SMILES | HSF1 inhib | HSF-1 act | MITF TRPM1 HTS | Wnt act | esBAF inh
Cc1cccc(CSc2ccc(-c3ccco3)nn2)c1 | 15 | 20 | 34 | -1 | 50*
CNC[C@@H]1Oc2ccc(NC(=O)c3ccncc3)cc2C(=O)N([C@@H](C)CO)C[C@@H]1C | / | / | / | / | 1
CN1C(=O)c2cc(NC(=O)C3CCCC3)ccc2OC[C@H]2O[C@@H](CC(=O)O)CC[C@H]21 | / | / | / | / | 6
O=C(CN1CCOCC1)N[C@H]1CC[C@H](CCn2cc(C3CC3)nn2)O[C@H]1CO | / | / | / | / | -1
C[C@H]1CN([C@@H](C)CO)C(=O)c2cccc(NC(=O)Nc3ccccc3)c2O[C@H]1CN(C)Cc1ccncc1 | / | / | / | / | -2
Cc1ccc(NC(=O)CCc2c(C)nn(-c3ccc(N4CCCCC4)nn3)c2C)cc1F | 10 | 26 | 47 | 1 | 69*
Cc1ccc(C2=N/C(=C/N3CCOCC3)C(=O)O2)cc1 | 25 | 30 | 92* | / | 52*
Cc1cnc(C(=O)N(c2ccccc2)C(c2ccccc2)c2nc3ccccc3[nH]2)cn1 (centres undefined) | / | / | / | -2 | 45*
CC(C)S(=O)(=O)c1csc(NC(=O)Nc2ccc(Cl)cc2)c1 | 60 | 77* | / | 2 | /
CCOC(=O)C1(Cc2ccccc2)CCCN(C(=O)COc2ccccc2OC)C1 (centres undefined) | / | / | / | 39* | /
CC(=O)Nc1cccc(NC(=O)c2ccc(COc3ccccc3)cc2)c1 | 28 | 37 | 154* | -2 | 98*
CCOc1ccc(-c2noc(-c3cccnc3)n2)cc1OC | 14 | 2 | 51 | 10 | -8
Cc1scc(C(=O)N/N=C/c2ccc(OC(C)C)cc2)c1C | 26 | 31 | 53 | / | 47*
Fc1ccc(-c2cc3nc4c(c(N5CCOCC5)n3n2)CCCC4)cc1 | 7 | 0 | 29 | 9 | 53*
CCc1ccc(NC(=O)c2noc3c2CCc2ccccc2-3)cc1 | 8 | 31 | / | 33* | 29
COc1cccc(NC(=S)Nc2ccc(F)cc2)c1 | 11 | 12 | -1 | 41* | 6
O=C(Cc1nc(=O)c2ccccc2s1)Nc1ccccc1 | 25 | 49 | / | / | 62*
COc1ccc(CNC(=O)C[C@H]2C[C@@H]3c4cc(NC(=O)CC5CC5)ccc4O[C@@H]3[C@H](CO)O2)cc1 | / | / | / | / | -7
CCN(CC)C(=N)/C(C#N)=N/Nc1ccc(C)cc1 | 30 | 57* | / | 29 | /
COc1ccc(C(=O)O/N=C(/c2cccs2)C(C)(C)C)cc1 | 8 | -8 | -4 | 4 | 3
Cc1ccc(S(=O)(=O)Nc2ccc3c(c2)CC(=O)N([C@@H](C)CO)C[C@@H](C)[C@H](CN(C)S(=O)(=O)c2ccccc2)O3)cc1 | / | / | / | / | 1
CCCCCCOc1ccc(OCC(O)CN2C(=O)NC(C)(C)C2=O)cc1 (centres undefined) | 6 | 16 | 51 | 7 | 46*
COc1ccc(S(=O)(=O)N(C)C[C@@H]2Oc3c(NC(=O)c4cnccn4)cccc3C(=O)N([C@H](C)CO)C[C@@H]2C)cc1 | / | / | / | / | 2
COc1ccccc1C(=O)O/N=C(\N)c1ccccc1Cl | 24 | 70* | 41 | 70* | /
O=C(Nc1ccccc1C(=O)Nc1ccccc1)c1ccccc1F | 15 | 41 | 13 | 0 | 2
SMILES | HSF1 inhib | HSF-1 act | MITF TRPM1 HTS | Wnt act | esBAF inh
COc1ccc(S(=O)(=O)N2Cc3ccccc3CC2C(=O)Nc2nccs2)cc1OC (centres undefined) | 7 | 24 | 41 | 29 | 44*
COc1ccc(CN(C)C[C@@H]2Oc3ccc(NC(=O)CCC(F)(F)F)cc3C(=O)N([C@@H](C)CO)C[C@@H]2C)cc1 | / | / | / | / | 2
CCOc1ccc(CNC(=O)CCS(=O)(=O)c2ccc3c(c2)oc(=O)n3C)cc1 | -76* | -81 | -1 | 1 | -5
Cc1noc(C)c1S(=O)(=O)Nc1ccc2c(c1)C(=O)N([C@@H](C)CO)C[C@H](C)[C@H](CN(C)C(=O)NC1CCCCC1)OCCCC[C@@H](C)O2 | / | / | / | / | 3
OCC1CCCN(C(=S)Nc2ccc(OC(F)F)cc2)C1 (centres undefined) | 9 | 16 | 14 | 4 | /
COc1ccc(C=NNC(=O)c2cc(C)oc2C)cc1O | / | / | 35 | -3 | 66*
CCCCOc1ccc2ccccc2c1C=O | -3 | -18 | 55 | 8 | 73*
Cc1ccc(O)c(N/C=C/C(=O)c2ccc(F)cc2)c1 | 1 | 9 | 69 | -2 | 63*
O=C(COC(=O)c1cccc(F)c1)Nc1ccc2c(c1)OCCO2 | / | / | 9 | 32* | 27
COc1ccc(NS(=O)(=O)c2ccc(-c3ccccn3)s2)cc1 | -87* | -90 | / | 3 | /
O=C(NCc1ccccc1)c1cnc(Cl)c(Cl)c1 | 8 | 10 | 13 | 4 | 6
CN(C)c1cccc(C(=O)NC2CCCCCC2)c1 | -4 | -2 | 59 | / | 44*
CCc1ccc(-c2nc(CN3CCCC(C(=O)NCCc4ccc(OC)c(OC)c4)C3)c(C)o2)cc1 (centres undefined) | -5 | 3 | -1 | -1 | -3
Cc1cc2oc(=O)cc(CN3CCC(C)CC3)c2cc1C | 13 | 16 | 68 | 5 | 41*
NC(=O)c1ccsc1NC(=O)CCc1ccccc1 | 21 | 33 | 58 | 9 | 39
Cc1ccc2cccc(NS(=O)(=O)c3ccccc3)c2n1 | 137 | 140* | / | -3 | /
c1ccc(-n2nnc(-c3nccs3)n2)cc1 | 20 | 31 | ? | 40* | 1
O=C(CCNC(=O)c1ccc(Br)cc1)NC1CCCCCC1 | / | / | -3 | -1 | 3
O=C(Cn1cc(C(F)(F)F)cc(Cl)c1=O)NCCc1ccc(Cl)cc1Cl | 1 | -5 | 12 | 5 | /
O=C(CSc1nc2ccccc2o1)Nc1nc2ccccc2s1 | 3 | 24 | / | / | 34
CN(C(=O)c1ccco1)c1nnc(-c2ccc(F)cc2)s1 | 16 | 35 | 100* | 7 | 58*
Cc1ccsc1C(=O)OCC(=O)Nc1sccc1C(N)=O | 9 | 37 | / | / | 88*
O=[N+]([O-])c1ccc2[nH]c(O)c(N=Nc3ccc(F)cc3)c2c1 | 8 | 21 | / | -2 | -5
CC(=O)Nc1ccc(NC(=O)c2cccc(S(=O)(=O)N3CCCCCC3)c2)cc1 | / | / | 19 | -9 | 4
Cc1cc(C)cc(NC(=O)Cn2cc3c(n2)CCCCC3)c1 | 3 | 7 | / | / | /
SMILES | HSF1 inhib | HSF-1 act | MITF TRPM1 HTS | Wnt act | esBAF inh
CCOC(=O)c1c(C)[nH]c(N=Nc2ccccc2C)c1C | 25 | 24 | 79 | / | 48*
Cc1cc(NC(=O)CCN2C(=O)/C(=C/c3ccccc3Cl)SC2=S)no1 | 11 | 54* | -10 | -2 | /
O=C(O)c1cccc(-c2csc(C(O)c3cccc(Cl)c3)n2)c1 (centres undefined) | / | / | / | -1 | 48*
CCOC(=O)c1cccc(NC(=O)c2cc3ccccc3o2)c1 | 10 | 4 | / | 7 | 46*
CCOc1ccc(N(C(=O)c2ccccc2Cl)C2=NC(C)(C)CS2)cc1 | 18 | 51* | 25 | 6 | /
Cc1ccc(-c2nc(C#N)c(N3CCCCC3)o2)cc1 | 4 | 12 | 29 | -1 | 3
